HT1080 IDH1KD tx = toxicity to HT-1080 IDH1 knockdown cells (counter line). AID 686971. 360,000 compounds, 2% hits. HT-1080 IDH1 knockdown viability, ATP luminescence, 48 h. Potency, µM (series often up to 46.1 µM), for the others: at the top dose activity, negative = toxicity, actives largely listed as cytotoxic;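 note: potency is the fitted concentration of half-maximal effect; 0% = DMSO wells and -100% = cell-free medium wells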
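Luminescent ATP read-out (CellTiter-Glo, 10 min at room temperature) after 48 h compound exposure at 37 °C gave viability of IDH1-knockdown HT-1080 cells. Activity was normalised to DMSO and cell-free wells, then fitted as concentration-response curves.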
TDP1 cell noCPT = qHTS for Inhibitors of human tyrosyl-DNA phosphodiesterase 1 (TDP1): qHTS in cells in absence of CPT; 420,000 compounds, 15% hits; DT40 Tdp1-/- hTDP1 cells, no CPT, ATP luminescence, 48 h; Potency, µM (series often up to 46.2 µM), for inactives: at the highest dose activity change, negative = growth inhibition, most hits filed as inhibitors; AID 686978, 2013; note: potency is the fitted concentration of half-maximal effect; nearly all actives have a fitted effect of over 55% in size
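A cellular qHTS used chicken DT40 cells lacking endogenous Tdp1 but carrying stably transfected human TDP1. Compounds were applied without camptothecin, and cell growth kinetics were judged by ATP-dependent luminescence after ≥48 hr.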
TDP1 cell CPT = DT40-hTDP1 cell growth loss with CPT; Potency, µM (titrated, usually from 46.2 µM), for inactives: at the highest dose activity change, negative = growth inhibition, usual class: inhibitors; 420,000 compounds, 12% hits; AID 686979; chicken DT40 Tdp1-/-;hTDP1 cells + 20 nM CPT, ATP luminescence, 48 h; note: potency is the fitted concentration of half-maximal effect; nearly all actives have a fitted effect of over 55% in size
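Chicken DT40 Tdp1-/- cells stably complemented with human TDP1 were seeded at 400 cells/well in medium containing 20 nM camptothecin, exposed to pin-transferred compounds, and grown at 37 °C for at least 48 hr. Viability was read as ATP luminescence.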
IL-1B inflam inh = inflammasome signaling inhibition, IL-1 beta readout | activity change, % at 57.5 µM | AID 743279 | 360,000 compounds, 4.7% hits | THP-1 LPS/ATP IL-1B secretion, AlphaLISA, 16 h; active compounds read low; in the data active = activity change below about -50%; inconclusive = mostly about -30% to -49%
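Secreted IL-1B measured by AlphaLISA bead assay after 16 h compound exposure of THP-1 cells; compounds (final up to 57.5 uM) added 1 h before LPS (250 ng/mL) and ATP (1.25 mM) stimulation; lower signal means less secretion.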
HT1080NT lethal = kills 2HG-producing HT-1080-NT fibrosarcoma cells | HT-1080-NT fibrosarcoma viability, CellTiter-Glo ATP luminescence, 48 h | 360,000 compounds, 1.6% hits | AID 686970 | Potency, µM (series often up to 46.1 µM), inactives show at the top dose activity, negative = less viability, actives largely listed as cytotoxic;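 note: NT is the 2HG producing partner of a matched IDH1 knockdown line; potency is the fitted concentration of half-maximal effect; 0% = DMSO-treated cells and -100% = media-only wells without cells; nearly all actives have a fitted effect of over 55% in size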
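HT-1080-NT; 750 cells/well; 5% FBS RPMI; 48 h compound, 37 degrees C; CellTiter-Glo luminescence; curve fitting and curve-class assignment.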
Starred values were filed as active, the others as inactive; i = inactive; ? = inconclusive; nt = not tested or not shown; [ ] = another dose, or the depositor's remark. Only some compounds are listed: those with a hit (about 19% of all), similar ones and a draw of the others. Unless noted, calls come from the whole dose curve; as a rule, active = well fitted curve in the direction sought with a large enough effect; inconclusive = small, poorly fitted or top-dose-only effect, or another doubt; inactive = no such curve, though single readings can be large; an effect the other way counts as inactive or inconclusive. Unless noted, % is set by controls: 0 for no effect and ±100 for the full control effect.

SMILES	HT1080 IDH1KD tx	TDP1 cell noCPT	TDP1 cell CPT	IL-1B inflam inh	HT1080NT lethal
CN(C)CCCNC(=O)C[C@H]1C[C@H](C(=O)N2CCOCC2)[C@@]2(CCC3CCCC3)c3[nH]c4cc(CCC(=O)N(C)C)ccc4c3CCN2C1=O	5%	-1%	1%	3	4%
COc1ccc2c(c1)sc1ncc(C(=O)NCc3ccc(OC(C)C)cc3)c(=O)n12	nt	-26%	4%	nt	nt
CC(=NNc1nc2ccccc2s1)c1ccncn1	?	0.15µM*	0.1µM*	-94*	?
CCOc1ccccc1/C=N/NC(=O)c1cccc(Cl)c1	14%	-32%	-29%	0	5%
O=C(NC12CC3CC(CC(C3)C1)C2)C1CC(=O)N(c2ccc(Br)cc2)C1 (centres undefined)	7%	23µM*	13µM*	5	3%
O=C(NCc1ccc(Cl)cc1)C(=O)NCC(c1cccs1)S(=O)(=O)c1cccs1 (centres undefined)	nt	?	-85%	nt	nt
CC(=O)NC(CC(=O)OCc1ccc([N+](=O)[O-])cc1)c1ccccc1 (centres undefined)	13%	-19%	?	-11	0%
CCNc1ncc2nc(CCc3ccccc3)c(=O)n(C3CC3)c2n1	nt	-19%	9%	nt	nt
COc1ccc(C(=O)N2CCc3ccccc32)cc1	-2%	-26%	-6%	-4	0%
COc1ccc(N2CCN(C(=O)c3ccc(NS(=O)(=O)c4ccc(F)c(F)c4)cc3)CC2)cc1	-2%	?	?	6	-2%
CC(Oc1ccc(Br)cc1)C(=O)Nc1ccc(S(=O)(=O)N(C)C2CCN(C)CC2)cc1 (centres undefined)	-1%	6.5µM*	12µM*	-98*	-19%
CN(C)c1ccc(CC(=O)N2CCCCC2c2cc(C(=O)Nc3ccccc3Cl)no2)cc1 (centres undefined)	?	?	-110%	-11	33µM*
O=C(N/N=C/c1ccco1)c1ccc(OCc2ccccc2)cc1	12%	-26%	-28%	-7	19%
COc1ccc(CCNC(=O)c2cccnc2)cc1OC	5%	-14%	0%	36	12%
CO[C@H]1[C@H](NC(=O)c2ccsc2)c2ccccc2C12CCN(Cc1cc(Cl)ccc1O)CC2	nt	-7%	-5%[9.04 µM]	nt	nt
COc1ccc(C(CNC(=O)c2c(C)nn(Cc3ccc(C)cc3)c2Cl)N2CCOCC2)cc1 (centres undefined)	-5%	23µM*	?	-82*	-4%
CCCNC(=O)CCn1c(=S)oc2ccccc21	13%	?	9.2µM*	-12	4%
CCc1nc(Nc2ccc3c(c2)OCO3)c2oc3ccccc3c2n1	-3%	12µM*	21µM*	?	-4%
COc1ccc(N(C)C(=O)C2CCN(S(=O)(=O)c3cccc4nonc34)CC2)c(OC)c1	5%	?	?	-17	-1%
c1ccc2nc(-c3ccc(N4CCOCC4)cc3)ccc2c1	5%	-23%	-21%	37	4%
Cc1cc(S(=O)(=O)NCCCN2CCOCC2)c(C)cc1Cl	24%	-13%	?	i	8%
CC(C)CCN(C(=O)C1=COCCO1)c1c(N)n(Cc2ccccc2)c(=O)[nH]c1=O	0%	0%	-3%	1	2%
c1ccc(-c2cn3ccccc3n2)cc1	-22%	-26%	13%	12	-2%
O=C(CN1CCN(C(=O)C2CCCO2)CC1)Nc1cc(Cl)ccc1Cl (centres undefined)	-6%	-7%	?	18	-8%
CC(C)(O)CCc1c(-c2ccc(O)cc2O)oc2c3c(cc(O)c2c1=O)OC(C)(C)C=C3	-15%	16µM*	12µM*	-14	0%
SMILES	HT1080 IDH1KD tx	TDP1 cell noCPT	TDP1 cell CPT	IL-1B inflam inh	HT1080NT lethal
COc1cc2[nH]c(C)c(-c3ccccc3)c(=O)c2cc1Cl	-7%	-3%	-4%	-7	-20%
CCN1CCN(c2ncnc3scc(-c4ccc(C)c(C)c4)c23)CC1	-27%	18µM*	?	?	?
CC(=O)OCC1OC(n2ncc(=O)n(Cc3ccccc3)c2=O)C(OC(C)=O)C1OC(C)=O (centres undefined)	14%	-18%	12%	27	8%
Cn1nc(C(C)(C)C)cc1C(=O)NCc1cc(F)cc2c1OCOC2	10µM*	3.7µM*	9.2µM*	6	?
CCN(CC)c1nn2c(=O)c(C(=O)NCc3ccccc3Br)cnc2s1	nt	?	23µM*	nt	nt
O=C(OCc1cc(=O)n2nc(C3CC3)sc2n1)c1ccc(NC(=O)c2ccccc2F)cc1	nt	-16%	-16%	nt	nt
CCc1ccc(Nc2cc(C)nc3nc(Cc4ccc(Cl)cc4)nn23)cc1	nt	9.2µM*	16µM*	nt	nt
CN(C)c1oc(-c2ccc(Cl)cc2)nc1S(=O)(=O)c1ccccc1	0%	12%	-2%	12	3%
CC(=O)N1CCCC(N2CCN(c3cccc(C(F)(F)F)c3)CC2)C1 (centres undefined)	3%	2%	4%	-5	0%
CCC(=O)N1CCc2cc(S(=O)(=O)CCC(=O)NCc3ccco3)ccc21	?	2.9µM*	-102%	32	-24%
Cc1oc(C(C)(C)C)cc1C(=O)N1CCN(C(c2ccccc2)c2ccccc2)CC1	?	?	?	-68*	?
COc1cccc(NC(=O)CN(C)C(=O)c2ccc3c(c2)CC(c2ccccc2)OC3=O)c1 (centres undefined)	3%	?	?	-10	-23%
COc1cccc(Nc2nnc(SCC(=O)Nc3sccc3C(N)=O)s2)c1	-4%	8.2µM*	13µM*	-4	?
OC1(c2cccc(C(F)(F)F)c2)CCN(Cc2nnnn2CCc2ccccc2)CC1	-16%	21µM*	23µM*	-7	-24%
CCCCNC(=O)CCCn1c(=O)c2ccccc2n(Cc2ccccc2C)c1=O	nt	21µM*	?	nt	nt
COc1ccc(N2CCN(C(=O)CC34CC5CC(CC(C5)C3)C4)CC2)c([N+](=O)[O-])c1	9%	16µM*	21µM*	12	10%
CCOC(=O)C(=O)N(C)c1c(CC)nc2c(OCc3ccccc3OC)cccn12	6%	?	-14%	25	24%
Oc1c(CN2CCN(c3ccccc3)CC2)cc(Br)c2cccnc12	?	3.3µM*	5.2µM*	53	?
Cc1sc2ccccc2[n+]1CCCCBr	nt	5.6µM*	4µM*	nt	nt
COc1ccc(NC(=O)CS(=O)(=O)c2ccc(Br)cc2)cc1	17%	5%	9%	4	8%
Brc1ccccc1OCCCn1cnc2ccccc21	-2%	-26%	?	-25	-12%

Screens from PubChem.
